# Where “and” joins values, the source holds several entries; their conditions need not be identical. Equal values may be shown once. Inconclusive results are not listed. Calls of active or inactive are those of the source. Unless noted, the limit is not given here; nearly all actives have AC50 up to about 26 µM.
# Key:
# [1] = growth inhibition of DIPG glioma cells, dose response, cell-based, SU-DIPG-XVII, MIPE5.0, CellTiter-Glo, qHTS (AID 1347060); conditions: SU-DIPG-XVII viability, CellTiter-Glo ATP luminescence;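 as to AC50: cells exposed to compound for 48 hours before viability readout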
# [2] = growth inhibition of DIPG glioma cells, dose response, cell-based, SU-DIPG-XIII, MIPE5.0, CellTiter-Glo, qHTS (AID 1347064; cut-off not given, nearly all actives have AC50 up to about 23 µM;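 as to AC50: cells exposed to compound for 48 hours before the viability read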); conditions: SU-DIPG-XIII viability, CellTiter-Glo ATP luminescence
# [3] = viability loss in pontine glioma line – cell-based, SU-DIPG-XXV, MIPE5.0, CellTiter-Glo, qHTS, dose response (AID 1347065); conditions: CellTiter-Glo ATP luminescence;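 also: cells exposed to compound for 48 hours before ATP readout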
# [4] = SU-DIPG-XXV glioma cell viability, MIPE5.0 library, qHTS (AID 1347068; cut-off not given, nearly all actives have IC50 up to about 30 µM;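 as to IC50: cells exposed to compound for 48 hours before viability readout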)
# [5] = growth inhibition of DIPG glioma cells, dose response, cell-based, JHH-DIPG-1, MIPE4.0, CellTiter-Glo, qHTS (AID 1347062; cut-off not given, nearly all actives have AC50 up to about 27 µM;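 as to AC50: cells exposed to compound for two days before readout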); conditions: JHH-DIPG-1 viability, CellTiter-Glo ATP luminescence
# [6] = JHH-DIPG-1 glioma cell viability, MIPE5.0 library, CellTiter-Glo luminescence, qHTS (AID 1347067); conditions: JHH-DIPG-1 glioma viability, CellTiter-Glo ATP luminescence;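 also: cells exposed to compound for 48 hours before readout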
# [7] = growth inhibition of DIPG glioma cells, dose response, cell-based, SU-DIPG-IV, MIPE4.0, CellTiter-Glo, qHTS (AID 1347063; cut-off not given, nearly all actives have AC50 up to about 30 µM;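 also: compound exposure lasted 48 hours before the viability readout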); conditions: SU-DIPG-IV viability, CellTiter-Glo ATP luminescence
# [8] = SU-DIPG-VI glioma cell viability, MIPE4.0 library, CellTiter-Glo luminescence, qHTS (AID 1347066; cut-off not given, nearly all actives have AC50 up to about 30 µM;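 also: cells exposed to compound for 48 hours before readout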); conditions: CellTiter-Glo ATP luminescence
# [9] = liver-stage malaria parasite growth inhibition, primary screen, cell-based, HepG2, luciferase luminescence, HepG2 viability (AID 624349; in the data active = parasite load remaining mostly below about 12%, no sharp cut-off; inactive = mostly above about 10%;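 also: 100% = mean of DMSO negative control wells on the same plate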); conditions: P. berghei liver stage in HepG2, luciferase luminescence, concentration not given here; parasite load remaining: stronger effect = lower value; viability: measured here: HepG2 viability without parasites
# [10] = Cy5 fluorescence interference with SSB-bound oligo, artefact control for HCV NS3 helicase inhibitor project, biochemical, NIH Clinical Collection, E. coli SSB (AID 743268; call rule not given here)
# [11] = tested on: Hepatitis C virus NS3 helicase; assay: HCV NS3 helicase inhibitors, primary screen, biochemical, fluorescence polarization, NIH Clinical Collection (AID 743270; call rule not given here); conditions: NS3 helicase binding to Cy5-dT15 DNA, stronger effect = higher value, concentration not given here
# [12] = target: Single-stranded DNA-binding protein (Escherichia coli (strain K12)) (UniProt P0AGE0); assay: E. coli SSB displacement from DNA, counter-screen for HCV NS3 helicase inhibitor project, biochemical, fluorescence polarization, NIH Clinical Collection (AID 743271; in the data active = inhibition above about 28%); conditions: stronger effect = higher value, concentration not given here
# [13] = fluorescence interference in NS3h assay format, artefact control for HCV NS3 helicase inhibitor project, biochemical, NIH Clinical Collection (AID 743272; call rule not given here;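 also: HCV NS3 helicase with a Cy5 labelled single stranded DNA probe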); conditions: fluorescence interference counterscreen, stronger effect = lower value
# [14] = sensitizers of A549 cells to miR-34 induction, primary screen, imaging, A549 dox-inducible miR-34, nuclei and caspase counts (AID 1347080;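 active = compounds whose cell count with miR-34 switched on is under 0.7 times the count with it off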); conditions: A549 miR-34 inducible, Hoechst nuclei count, 48 h
# [15] = survival rescue of mitochondrial mutant cells in low glucose, primary screen, MELAS cybrids, Rieske KO mouse fibroblasts, CellTiter-Glo (AID 1508586;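 active = mean z-score across replicates of 1.96 or higher in either the MELAS or the Rieske mutant cell line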;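 also: z relative to plate mean and SD of compound and empty wells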)
# [16] = viability rescue of complex I mutant cybrids, primary screen, cell-based, galactose medium, ATP luminescence (AID 1645843;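 active = z-score of at least 1.8 in each of two replicates, scored against plate mean and spread of sample wells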;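 also: positive z means more ATP and so rescue of galactose-driven cybrid death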); conditions: complex I mutant cybrid cells, 72 h, stronger effect = higher value
# [17] = growth inhibition of DIPG glioma cells, dose response, cell-based, SU-DIPG-XIII, MIPE4.0, CellTiter-Glo, qHTS (AID 1347061; cut-off not given, nearly all actives have AC50 up to about 37 µM;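 also: cells exposed to compound for 48 hours before readout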); conditions: SU-DIPG-XIII viability, CellTiter-Glo ATP luminescence
# [18] = measured here: relative caspase fold change +Dox/-Dox
# [19] = measured here: total cells with miR-34 induction, stronger effect = lower value
# [20] = measured here: total cells without miR-34 induction
# [21] = MELAS cybrid survival, CellTiter-Glo 48 h, stronger effect = higher value
# [22] = Rieske KO mouse fibroblast survival, CellTiter-Glo 72 h
smiles,measurement,setting,value
NC(=O)[C@@H](CC1CC1)[C@@H](CCC(F)(F)F)C(=O)N[C@H]1N=C(c2ccccc2)c2cccc(F)c2NC1=O,outcome,[1],inactive
same,outcome,[2],inactive
same,outcome,[3],inactive
same,outcome,[4],inactive
CC(N[C@H]1C[C@@H]1c1ccccc1)c1ccc2c(c1)OCCO2 (stereo partly specified),outcome,[1],inactive
same,outcome,[5],inactive
same,outcome,[2],inactive
same,outcome,[3],inactive
same,outcome,[6],inactive
same,outcome,[4],inactive
COc1cc(C)[nH]c(=O)c1CNC(=O)c1c(C)n([C@H](C)C2CCOCC2)c2ccccc12,outcome,[1],inactive
same,outcome,[2],inactive
same,outcome,[3],inactive
same,outcome,[6],inactive
C[C@H]1[C@H](O)[C@@H](C)/C=C/C=C/CC/C=C/C=C/C=C/C=C/[C@H](O[C@@H]2O[C@H](C)[C@@H](O)[C@H](N)[C@@H]2O)C[C@@H]2O[C@](O)(C[C@@H](O)[C@H](O)CC[C@@H](O)C[C@@H](O)C[C@@H](O)CC(=O)O[C@H]1C)C[C@H](O)[C@H]2C(=O)O,outcome,[1],inactive
same,outcome,[2],inactive
same,outcome,[3],inactive
same,outcome,[6],inactive
same,outcome,[4],inactive
CCN1C[C@]2(OC(=O)c3ccccc3NC(C)=O)CC[C@H](OC)[C@@]34[C@@H]2C[C@@H]([C@@H]13)[C@@]1(O)C[C@H](OC)[C@H]2C[C@@H]4[C@]1(O)[C@H]2OC,outcome,[1],inactive
same,outcome,[5],inactive
same,outcome,[7],inactive
same,outcome,[2],inactive
same,outcome,[3],inactive
same,outcome,[8],inactive
same,outcome,[6],inactive
same,outcome,[4],inactive
C[C@]12Cc3cn[nH]c3C[C@@H]1CC[C@@H]1[C@@H]2CC[C@@]2(C)[C@H]1CC[C@]2(C)O,parasite load remaining,[9],50.6% (inactive) and 13.2% (inactive)
same,viability,[9],69.5% and 91.5%
same,fluorescence ratio,[10],0.94 (inactive)
same,inhibition,[11],-1.97% (inactive)
same,inhibition,[12],-2.76% (inactive)
same,fluorescence ratio,[13],0.96 (inactive)
same,outcome,[1],inactive
same,outcome,[7],inactive
same,outcome,[2],inactive
same,outcome,[3],inactive
same,outcome,[8],inactive
same,outcome,[6],inactive
same,outcome,[4],inactive
same,fold change,[14]; stronger effect = lower value,0.887 (inactive)
same,fold change,[14]; [18],2.02
same,cell count,[14]; [19],8690
same,cell count,[14]; [20],9800
same,z-score,[15]; [21],0.697 (inactive) and -0.417 (inactive)
same,z-score,[15]; [22],-0.0861 and -1.23
same,z-score,[16],-0.265 (inactive)
COC(=O)[C@@]12OC[C@]34[C@H]([C@@H](O)[C@@H]1O)[C@@]1(C)CC(=O)C(O)=C(C)[C@@H]1C[C@H]3OC(=O)[C@H](OC(=O)/C=C(\C)C(C)C)[C@@H]24,AC50,[1],0.0295 µM (active)
same,AC50,[2],0.059 µM (active)
same,AC50,[3],0.0105 µM (active)
same,AC50,[6],0.0525 µM (active)
same,IC50,[4],5.9 µM (active)
CN[C@@H]1C[C@H]2O[C@@](C)([C@@H]1OC)n1c3ccccc3c3c4c(c5c6ccccc6n2c5c31)C(=O)NC4,AC50,[1],0.118 µM (active)
same,AC50,[2],0.263 µM (active)
same,AC50,[3],0.209 µM (active)
same,AC50,[6],0.209 µM (active)
same,IC50,[4],0.833 µM (active)
same,fold change,"[14]; stronger effect = lower value, cell number ratio, induced over uninduced",1.19 (inactive)
same,fold change,[14]; [18],0.478
same,cell count,[14]; [19],874
same,cell count,[14]; [20],732
COc1cc2c(cc1F)C(c1ccccc1Cl)=Nc1c(n[nH]c1C)N2,AC50,[1],5.25 µM (active)
same,AC50,[3],13.2 µM (active)
same,AC50,[6],14.8 µM (active)
same,outcome,[4],inactive
O=C(NCCCNc1nc(Nc2ccc(N3CCOCC3)cc2)ncc1C1CC1)C1CCC1,AC50,[1],20.9 µM (active)
same,AC50,[3],16.6 µM (active)
same,AC50,[6],14.8 µM (active)
CC[C@H]1/C=C\C=C/C[C@@H](C)[C@H](O)[C@@](C)(O)C(=O)[C@@H](C)[C@H](O)[C@@H](C)C(=O)[C@@H](C)[C@H](O)[C@@H](C)/C=C/C(=O)O[C@@H]2[C@H](C)[C@H](CC1)O[C@]1(CC[C@H](C)[C@H](C[C@@H](C)O)O1)[C@H]2C,AC50,[1],10.5 µM (active)
same,AC50,[5],20.9 µM (active)
same,AC50,[7],10.5 µM (active)
same,AC50,[2],7.42 µM (active)
same,AC50,[3],0.00525 µM (active)
same,AC50,[8],6.62 µM (active)
same,AC50,[6],0.0661 µM (active)
C=C(C)[C@@H]1CCC(C)=C[C@H]1c1c(O)cc(CCCCC)cc1O,AC50,[1],26.3 µM (active)
same,AC50,[2],23.5 µM (active)
same,AC50,[6],23.5 µM (active)
c1ccc2c(CN3CCNCC3)cccc2c1,outcome,[1],inactive
same,outcome,[5],inactive
same,outcome,[2],inactive
same,outcome,[3],inactive
same,outcome,[8],inactive
same,outcome,[6],inactive
O=C(CBr)N1CC([N+](=O)[O-])([N+](=O)[O-])C1,outcome,[1],inactive
same,outcome,[3],inactive
same,outcome,[4],inactive
CC(C)(C)c1cc(C=C(C#N)C#N)cc(Br)c1O,parasite load remaining,[9],43.4% (inactive)
same,viability,[9],165%
same,AC50,[1],20.9 µM (active)
same,AC50,[2],18.6 µM (active)
same,AC50,[3],23.5 µM (active)
same,AC50,[6],18.6 µM (active)
same,outcome,[4],inactive
same,fold change,[14]; stronger effect = lower value,0.886 (inactive)
same,fold change,[14]; [18],1.14
same,cell count,[14]; [19],7700
same,cell count,[14]; [20],8690
same,z-score,[15]; [21],-0.608 (inactive)
same,z-score,[15]; [22],-0.108
Cn1c(CCCCCCC(=O)NO)nc2cc(N(CCCl)CCCl)ccc21,AC50,[1],9.34 µM (active)
same,AC50,[6],9.34 µM (active)
same,outcome,[4],inactive
O=c1[nH]c2ccc(Cl)cc2c(N[C@@H]2CN3CCC2CC3)c1-c1nc2ccccc2[nH]1,AC50,[1],2.63 µM (active)
same,AC50,[5],1.87 µM (active)
same,AC50,[7],1.66 µM (active)
same,AC50,[2],3.32 µM (active)
same,AC50,[3],3.72 µM (active)
same,AC50,[6],3.32 µM (active)
same,IC50,[4],8.33 µM (active)
COc1ccc2c(c1)CN(C)CC2c1ccc(Cl)c(Cl)c1 (stereo unspecified),outcome,[17],inactive
CC(=O)OC[C@H]1O[C@@H]([S-])[C@H](OC(C)=O)[C@@H](OC(C)=O)[C@@H]1OC(C)=O.CC[PH+](CC)CC.[Au],AC50,[1],1.05 µM (active)
same,AC50,[2],1.66 µM (active)
same,AC50,[3],1.18 µM (active)
same,AC50,[6],1.32 µM (active)
same,IC50,[4],2.63 µM (active)
O=C(O)CNC(=O)C1C(=O)N(C2CCCCC2)C(=O)N(C2CCCCC2)C1=O,AC50,[1],20.9 µM (active)
same,outcome,[2],inactive
same,outcome,[3],inactive
same,outcome,[4],inactive
CC1(C)CC[C@]2(NC(=O)C(C)(F)F)CC[C@]3(C)[C@H](C(=O)C=C4[C@@]5(C)C=C(C#N)C(=O)C(C)(C)[C@@H]5CC[C@]43C)[C@@H]2C1,AC50,[1],7.42 µM (active)
same,AC50,[2],10.5 µM (active)
same,AC50,[3],9.34 µM (active)
same,AC50,[6],7.42 µM (active)
same,IC50,[4],11.8 µM (active)
O=C(Nc1ccncc1)C(=O)c1cn(Cc2ccc(Cl)cc2)c2ccccc12,AC50,[1],0.295 µM (active)
same,AC50,[5],0.296 µM (active)
same,AC50,[2],1.66 µM (active)
same,AC50,[3],0.148 µM (active)
same,outcome,[8],inactive
same,AC50,[6],0.417 µM (active)
same,IC50,[4],0.372 µM (active)
COc1cc(C(=O)N2CC[C@@H](O)[C@@H](N)C2)cc2nc(-c3cc4ccccc4n3CC3CC3)n(C)c12,AC50,[1],23.5 µM (active)
same,AC50,[2],23.5 µM (active)
same,AC50,[3],29.5 µM (active)
same,AC50,[6],23.5 µM (active)

# From PubChem BioAssay
